# Compound activity from PubChem.
# An excerpt weighted towards active compounds, which were near 12% of everything screened.
# PLK1 PBD block – qHTS for Inhibitors of PLK1-PDB (polo-like kinase 1 - polo-box domain): Primary Screen. Potency, µM, hits mostly inhibitors. Plk1 PBD binding of FITC phosphopeptide, fluorescence polarization. actives 2.8% (n = 360,000). AID 720504, 2013; further: series mostly up to about 57 µM; nearly all actives have a fitted effect of over 65% in size
# HP1b binding inh – HTS for Inhibitors of HP1-beta Chromodomain Interactions with Methylated Histone Tails. Potency, µM (titrated, usually from 114 µM), most hits filed as inhibitors. Chromobox protein homolog 1 (Homo sapiens), P83916. AID 540317, 2011. AlphaScreen HP1-beta / biotin-H3K9me3 peptide binding. actives 0.56% (n = 390,000); further: nearly all actives have a fitted effect of over 70% in size
#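 HP1-beta protein (50 nM final) preincubated 30 min at room temperature with biotinylated H3(1-18)K9me3 peptide (50 nM) in PBS pH 7.4, 0.01% Tween-20, then compound added for 30 min. AlphaScreen streptavidin donor/nickel chelate acceptor beads (10 ug/mL final), 30 min dark, luminescence read.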
# Sfp PPTase inh – qHTS Assay for Inhibitors of Bacillus subtilis Sfp phosphopantetheinyl transferase (PPTase) | Biochemical Sfp PPTase activity, qHTS | Potency, µM, hits mostly inhibitors | actives 3.5% (n = 310,000) | AID 1490, 2009;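 further: the enzyme is Sfp with the accession as filed and its product quenches rhodamine fluorescence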
#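 Fluorescence-quenching assay with 15 nM Sfp, 5 uM rhodamine-CoA and 12.5 uM BHQ-2-labelled ybbR peptide in pH 7.6 Hepes/MgCl2 buffer. Enzyme was pre-incubated with compound for 15 min at room temperature. Rate was taken from the 30-min fluorescence change (525/598 nm).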
# G9a inh – qHTS Assay for Inhibitors of Histone Lysine Methyltransferase G9a. AID 504332, 2011. G9a H3K9 monomethylation, AlphaScreen, 2 h. Histone-lysine N-methyltransferase EHMT2 (Homo sapiens), Q96KQ7. Potency, µM (highest dose often 102 µM), hits mostly inhibitors. actives 8.8% (n = 350,000); further: nearly all actives have a fitted effect of over 75% in size
#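 G9a (20 nM) preincubated 15 min RT with compounds, then 500 nM biotinylated H3K9 peptide and 20 uM SAM added; 2 h RT reaction. Monomethyl-H3K9 product detected by AlphaScreen with anti-H3K9me1 antibody, streptavidin donor and anti-rabbit IgG acceptor beads.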
# BAZ2B block – qHTS Assay for Inhibitors of BAZ2B; AlphaScreen BAZ2B-H3K14Ac peptide displacement; Potency, µM (top dose mostly 114 µM), most hits filed as inhibitors; actives 4.4% (n = 360,000); further: nearly all actives have a fitted effect of over 60% in size
# Target sequence (Q9UIF8 whole entry, looked up): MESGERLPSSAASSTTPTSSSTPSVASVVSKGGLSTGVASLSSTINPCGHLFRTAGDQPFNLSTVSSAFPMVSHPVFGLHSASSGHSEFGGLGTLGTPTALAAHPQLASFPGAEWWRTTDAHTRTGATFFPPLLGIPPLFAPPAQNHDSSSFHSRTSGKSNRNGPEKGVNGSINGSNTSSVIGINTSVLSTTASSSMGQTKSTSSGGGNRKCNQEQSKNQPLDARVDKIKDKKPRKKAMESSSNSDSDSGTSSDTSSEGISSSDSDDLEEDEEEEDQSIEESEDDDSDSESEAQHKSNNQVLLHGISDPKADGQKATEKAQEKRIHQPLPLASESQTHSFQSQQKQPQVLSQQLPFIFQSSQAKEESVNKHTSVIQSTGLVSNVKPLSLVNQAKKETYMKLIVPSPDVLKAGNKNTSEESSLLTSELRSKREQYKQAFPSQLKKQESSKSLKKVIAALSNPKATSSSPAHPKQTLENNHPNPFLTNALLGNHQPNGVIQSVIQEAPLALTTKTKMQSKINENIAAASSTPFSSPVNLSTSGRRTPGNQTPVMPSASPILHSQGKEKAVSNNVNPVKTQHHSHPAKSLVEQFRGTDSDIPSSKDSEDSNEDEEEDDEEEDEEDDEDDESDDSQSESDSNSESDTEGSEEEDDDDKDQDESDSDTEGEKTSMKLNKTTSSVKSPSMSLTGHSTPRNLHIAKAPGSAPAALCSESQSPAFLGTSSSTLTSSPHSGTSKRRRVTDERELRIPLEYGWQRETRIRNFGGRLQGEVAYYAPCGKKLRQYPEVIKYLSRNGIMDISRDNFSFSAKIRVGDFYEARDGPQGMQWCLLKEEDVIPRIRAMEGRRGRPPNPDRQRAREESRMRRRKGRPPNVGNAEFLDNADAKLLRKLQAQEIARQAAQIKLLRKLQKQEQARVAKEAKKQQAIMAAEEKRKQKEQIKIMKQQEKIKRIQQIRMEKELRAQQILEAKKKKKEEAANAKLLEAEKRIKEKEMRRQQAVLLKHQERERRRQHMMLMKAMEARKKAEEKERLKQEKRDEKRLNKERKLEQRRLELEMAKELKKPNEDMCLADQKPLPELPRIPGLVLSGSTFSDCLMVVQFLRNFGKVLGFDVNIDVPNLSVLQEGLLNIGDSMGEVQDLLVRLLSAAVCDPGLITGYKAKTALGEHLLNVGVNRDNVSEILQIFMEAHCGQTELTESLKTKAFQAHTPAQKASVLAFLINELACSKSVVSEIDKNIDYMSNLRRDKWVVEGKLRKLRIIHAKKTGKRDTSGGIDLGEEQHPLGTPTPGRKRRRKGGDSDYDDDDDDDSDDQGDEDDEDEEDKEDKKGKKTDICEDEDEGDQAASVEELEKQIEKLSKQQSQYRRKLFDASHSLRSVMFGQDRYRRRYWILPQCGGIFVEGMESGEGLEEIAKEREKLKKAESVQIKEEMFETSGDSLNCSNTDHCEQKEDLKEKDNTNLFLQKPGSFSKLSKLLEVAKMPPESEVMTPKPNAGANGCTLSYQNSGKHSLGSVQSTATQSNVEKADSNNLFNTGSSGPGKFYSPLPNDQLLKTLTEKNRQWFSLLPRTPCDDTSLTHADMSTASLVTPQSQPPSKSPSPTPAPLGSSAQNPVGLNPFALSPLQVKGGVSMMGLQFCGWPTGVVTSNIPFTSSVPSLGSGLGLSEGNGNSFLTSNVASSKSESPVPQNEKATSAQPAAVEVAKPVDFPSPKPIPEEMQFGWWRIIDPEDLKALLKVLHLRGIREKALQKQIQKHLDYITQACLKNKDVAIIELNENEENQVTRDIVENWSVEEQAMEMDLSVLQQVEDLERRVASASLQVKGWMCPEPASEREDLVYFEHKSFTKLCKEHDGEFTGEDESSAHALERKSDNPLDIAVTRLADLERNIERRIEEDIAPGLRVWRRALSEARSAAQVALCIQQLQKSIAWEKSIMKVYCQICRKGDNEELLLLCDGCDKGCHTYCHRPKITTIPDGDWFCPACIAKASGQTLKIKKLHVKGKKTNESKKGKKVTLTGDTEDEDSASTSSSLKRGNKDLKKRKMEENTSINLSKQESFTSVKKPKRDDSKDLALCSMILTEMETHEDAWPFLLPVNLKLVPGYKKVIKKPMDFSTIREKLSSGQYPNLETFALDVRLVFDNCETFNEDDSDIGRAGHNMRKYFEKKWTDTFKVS
#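 AlphaScreen displacement: compounds (up to 110uM) incubated 30 min at room temperature with a preformed 50 nM BAZ2B/50 nM biotinylated H3K14Ac peptide complex in PBS pH 7.4 with Tween-20. Donor and acceptor beads at 10 ug/mL final added, 20 min light-protected before reading.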
# JMJD2A Tudor inh – qHTS Assay for Inhibitors of JMJD2A-Tudor Domain. AlphaScreen JMJD2A-Tudor / H3K4me3 peptide binding. actives 4.4% (n = 390,000). AID 504339, 2011. Potency, µM (series often up to 114 µM), usual class: inhibitors; further: nearly all actives have a fitted effect of over 50% in size
# Hits are given with their value; – = inactive; ? = inconclusive; · = not tested or not shown; ! = a repeat was not active; [ ] = remark or other dose. The call rests on the fitted dose curve; in most records, active means well fitted curve in the direction sought with a large enough effect; inconclusive means small, poorly fitted or top-dose-only effect, or another doubt; inactive means no such curve, though single readings can be large; an effect the other way counts as inactive or inconclusive.
SMILES,PLK1 PBD block,HP1b binding inh,Sfp PPTase inh,G9a inh,BAZ2B block,JMJD2A Tudor inh
COc1cnc(-c2ccccn2)nc1Oc1ccc(Cl)cc1,–,–,–,·,32µM,–
Cc1ccc(C)c(NC(=S)N/N=C/C(C)c2ccccc2)c1 (stereo not given),–,–,–,35µM,?,–
O=C1C2C(C(=O)N1/N=C/c1cc([N+](=O)[O-])ccc1O)C1C=CC2C12CC2 (stereo not given),–,–,–,–,–,–
O=C(CCN1CCCCC1)c1ccc2c(c1)OCCO2,?,–,–,8.9µM,–,–
O=C(OCc1cn([C@H]2CN(CC3CCCCC3)[C@@H](c3ccccc3)C[C@@H]2O)nn1)c1ccccc1,–,·,·,·,·,·
O=C(O)CSc1nnc(CNc2ccc(F)cc2)n1-c1ccccc1,–,–,–,–,79µM,–
COc1ccc(-c2cnnc(N/N=C/c3ccc(O)cc3)n2)cc1,–,–,–,–,–,–[11.4 µM]
Cc1ccc(/C([O-])=C(/C(=S)NCc2ccc3c(c2)OCO3)[n+]2ccc(N(C)C)cc2)c(C)c1,?,–,–,50.1µM,?,?
Cn1cccc1CC(=O)N/N=C/c1ccc(Cl)c([N+](=O)[O-])c1,–,–,–,50µM,40µM,–
CC(C)Cc1ccc(CN2CCCC(NC(=O)CCN3CCCO3)C2)cc1 (stereo not given),–,–,–,79µM,–,–
COc1ccc(OC)c(N2C(=O)c3cccnc3C2=O)c1,–,–,–,–,79µM,–
Cc1ccccc1-c1cnc(C(O)c2ccc(Cl)cc2)[nH]1 (stereo not given),–,·,·,·,·,·
O=C(Nc1ccc(Oc2ccccc2)nc1)C1CCCCN1Cc1ccc(O)cc1 (stereo not given),·,·,–,–,–,·
CCN1C(=O)C(=O)c2cc(C)ccc21,–,–,·,·,·,–
Cc1ccc(NC(=S)Nc2ccc3cn[nH]c3c2)c(C)c1,–,–,–,?,–,–
COc1cc(/C=C2/C(=O)NN(c3ccc(Cl)c(Cl)c3)C2=O)cc([N+](=O)[O-])c1O,12µM,?,–,18µM,40µM,16µM
O=C1c2ccccc2C(=O)N1CN(C(=O)COc1ccccc1)c1ccccc1,–,–,–,–,–,–
OCCCc1nc2n(n1)C(c1ccccc1Cl)C=C(c1cccs1)N2 (stereo not given),–,–,50µM,?,–,–
COC(=O)C1=C(C)N(Cc2ccccc2)C(=NCCc2cccnc2)N[C@H]1c1ccccc1,–,–,–,31.6µM!,56.2µM,?
COc1ccc(CNS(=O)(=O)c2cc(-c3cc(C)no3)ccc2C)cc1OC,–,–,–,–,–,–
O=C(COC(=O)c1c2ccccc2cc2ccccc12)NCC(F)(F)F,–,–,–,–,–,–
O=C(O)c1cc(=O)[nH]c(=O)[nH]1,·,·,?,–,·,·
O=C(O)c1ccc(Nc2nc3ccccc3n3cnnc23)cc1,·,–,·,–,–,–
COc1cccc(C2C=C(c3ccc(Br)s3)Nc3ncnn32)c1OC (stereo not given),–,–,?,28µM,?,–
O=C(NC1CC(=O)N(c2ccc(Cl)cc2)C1)N1CCN(C(=O)c2ccco2)CC1 (stereo not given),–,–,·,–[0.501 µM],–,–
CCn1cc(C(=O)NC2CCCc3c2cnn3-c2cccc(C)c2C)cn1 (stereo not given),·,·,–,·,–,·
Cc1ncc(CO)c(/C=N/Nc2cccc(Cl)n2)c1O,–,–,?,–,–,–
C=CCc1ccc(OCCCCNC2CCCC2)c(OC)c1,–,?,–,13µM,56µM,?
COc1ccc(-c2nnc3sc(CCN4C(=O)c5ccccc5C4=O)nn23)cc1,–,–,–,45µM,–,–
O=C(c1cccc(F)c1)N1CCC2(CCCN(c3ncccn3)C2)CC1,·,·,–,–[12.7 µM],·,·
